Inconclusive results are not listed. Calls of active or inactive are those of the source. The call rests on the fitted dose curve; in most records, active means well fitted curve in the direction sought with a large enough effect; inconclusive means small, poorly fitted or top-dose-only effect, or another doubt; inactive means no such curve, though single readings can be large; an effect the other way counts as inactive or inconclusive.
Experiments:
[1] = S16 Schwann cell viability assay (CellTiter-Glo assay) (AID 624031);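 further: native untransfected S16 rat Schwann cells; cellular ATP luminescence as a viability measure; nearly all actives have a fitted effect of over 70% in size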
Method in brief: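 Rat S16 Schwann cells without reporter constructs received compound or DMSO for 24 h at 37 °C under 5% CO2. Cellular ATP was then quantified by CellTiter-Glo luminescence, with vehicle wells defined as 0% activity and cell-free wells as reference.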

3D7 = assay: qHTS profiling for inhibitors of Plasmodium falciparum proliferation (AID 504749); further: nearly all actives have a fitted effect of over 60% in size; further: potency means the concentration at half of the fitted maximal effect; details: P. falciparum in erythrocytes, SYBR Green DNA, 72 h; series mostly up to 12.8 µM
Method in brief: (§1)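 SYBR Green fluorescence (ex 485 nm, em 535 nm) reports parasite DNA after 72 h compound exposure of infected red cells at 0.3% parasitemia, 2.5% hematocrit; signal normalized to 0.29 uM artemisinin and vehicle wells.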

AS120 = assay: as above; details: P. falciparum in erythrocytes, SYBR Green DNA, 72 h; series mostly up to 12.8 µM
Method in brief: as §1

ATS189 = assay: as above; details: P. falciparum in erythrocytes, SYBR Green DNA, 72 h; series mostly up to 12.8 µM
Method in brief: as §1

ATS95 = assay: as above; details: P. falciparum in erythrocytes, SYBR Green DNA, 72 h; series mostly up to 12.8 µM
Method in brief: as §1

CP191 = assay: as above; details: P. falciparum in erythrocytes, SYBR Green DNA, 72 h; series mostly up to 12.8 µM
Method in brief: as §1

CP192 = assay: as above; details: P. falciparum in erythrocytes, SYBR Green DNA, 72 h; series mostly up to 12.8 µM
Method in brief: as §1

CP247 = assay: as above; details: P. falciparum in erythrocytes, SYBR Green DNA, 72 h; series mostly up to 12.8 µM
Method in brief: as §1

CP265 = assay: as above; details: P. falciparum in erythrocytes, SYBR Green DNA, 72 h; series mostly up to 12.8 µM
Method in brief: as §1

CP266 = assay: as above; details: P. falciparum in erythrocytes, SYBR Green DNA, 72 h; series mostly up to 12.8 µM
Method in brief: as §1

N140 = assay: as above; details: P. falciparum in erythrocytes, SYBR Green DNA, 72 h; series mostly up to 12.8 µM
Method in brief: as §1

PC15 = assay: as above; details: P. falciparum in erythrocytes, SYBR Green DNA, 72 h; series mostly up to 12.8 µM
Method in brief: as §1

PC49 = assay: as above; details: P. falciparum in erythrocytes, SYBR Green DNA, 72 h; series mostly up to 12.8 µM
Method in brief: as §1

CP252 = assay: as above; details: P. falciparum in erythrocytes, SYBR Green DNA, 72 h; series mostly up to 12.8 µM
Method in brief: as §1

CP262 = assay: as above; details: P. falciparum in erythrocytes, SYBR Green DNA, 72 h; series mostly up to 12.8 µM
Method in brief: as §1

CP268 = assay: as above; details: P. falciparum in erythrocytes, SYBR Green DNA, 72 h; series mostly up to 12.8 µM
Method in brief: as §1

CP305 = assay: as above; details: P. falciparum in erythrocytes, SYBR Green DNA, 72 h; series mostly up to 12.8 µM
Method in brief: as §1

CP329 = assay: as above; details: P. falciparum in erythrocytes, SYBR Green DNA, 72 h; series mostly up to 12.8 µM
Method in brief: as §1

TAB109 = assay: as above; details: P. falciparum in erythrocytes, SYBR Green DNA, 72 h; series mostly up to 12.8 µM
Method in brief: as §1

ICS = assay: as above; details: P. falciparum in erythrocytes, SYBR Green DNA, 72 h; series mostly up to 12.8 µM
Method in brief: as §1

Measured: Potency

CS(=O)(=O)c1ccc([C@H](O)[C@H](CO)NC(=O)C(Cl)Cl)cc1
not listed: CP252 | CP262 | CP268 | CP305 | CP329 | TAB109 | ICS
inactive: all other assays above

CNC[C@H](O)c1ccc(OC(=O)C(C)(C)C)c(OC(=O)C(C)(C)C)c1
not listed: PC15 | ICS
inactive: all other assays above

CC(=O)[C@@]1(O)CC[C@H]2[C@H]3C[C@@H](C)C4=CC(=O)C=C[C@]4(C)[C@@]3(F)[C@@H](O)C[C@]21C
not listed: CP247 | CP266 | ICS
inactive: all other assays above

O=C1O[C@H](CN2CCOCC2)CN1/N=C\c1ccc([N+](=O)[O-])o1
not listed: 3D7 | AS120 | CP265 | N140 | PC49 | TAB109 | ICS
inactive: all other assays above

CC(=O)N(C[C@@H](C)C(=O)O)c1c(I)cc(I)c(N)c1I
not listed: CP192 | CP266 | CP262 | CP268 | CP305 | CP329
inactive: all other assays above

COc1ccc([C@@H]2CC(=O)c3c(O)cc(O[C@H]4O[C@@H](CO[C@H]5O[C@@H](C)[C@@H](O)[C@@H](O)[C@@H]5O)[C@@H](O)[C@@H](O)[C@@H]4O)cc3O2)cc1O
not listed: CP192
inactive: all other assays above

O=C(NC[C@@H](O)CO)c1c(I)c(C(=O)NC[C@@H](O)CO)c(I)c(N(CCO)C(=O)CO)c1I
not listed: CP266
inactive: all other assays above

CC1(C)O[C@@H]2C[C@H]3[C@H]4C[C@H](F)C5=CC(=O)CC[C@]5(C)[C@@H]4[C@H](O)C[C@]3(C)[C@]2(C(=O)CO)O1
not listed: CP192
inactive: all other assays above

O=C(Nc1ccccc1)OC[C@H](CN1CCCCC1)OC(=O)Nc1ccccc1
inactive: all assays above

CC[N+](CC)(CC)CC[C@](O)(c1ccccc1)C1CCCCC1
not listed: ICS
inactive: all other assays above

CO[C@H]1[C@H](O[C@H]2O[C@@H](C)[C@@H](O[C@@H]3C[C@](C)(O)[C@H](OC(=O)CC(C)C)[C@H](C)O3)[C@@H](N(C)C)[C@@H]2O)[C@@H](CC=O)C[C@@H](C)[C@@H](O)/C=C\C=C/C[C@@H](C)OC(=O)C[C@H]1OC(C)=O
active: CP262 2280 nM | TAB109 1000 nM
inactive: [1] | 3D7 | PC49

CN1C(=O)C[C@H](c2ccccc2)C1=O
active: ATS95 7.1 nM | TAB109 5 nM
not listed: [1] | AS120 | CP265
inactive: all other assays above

CC(=O)OCC(=O)[C@@]1(O)CC[C@@H]2[C@H]3CCC4=CC(=O)C=C[C@]4(C)[C@]3(F)[C@@H](O)C[C@@]21C
inactive: all assays above

C[N+]12CCC(CC1)[C@@H](OC(=O)C(O)(c1ccccc1)c1ccccc1)C2
not listed: CP305
inactive: all other assays above

C=CCOc1ccccc1OC[C@H](O)CNC(C)C
not listed: CP266
inactive: all other assays above

C#C[C@@]1(O)CC[C@@H]2[C@@H]3CCC4=C(CCC(=O)C4)[C@H]3CC[C@]21C
inactive: [1]

CC[C@@H]1OC(=O)[C@H](C)[C@H](O[C@@H]2C[C@](C)(OC)[C@H](O)[C@H](C)O2)[C@H](C)[C@H](O[C@@H]2O[C@@H](C)C[C@@H](N(C)C)[C@@H]2O)[C@](C)(O)C[C@H](C)C(=NOCOCCOC)[C@H](C)[C@H](O)[C@]1(C)O
not listed: CP191 | CP266 | CP252
inactive: all other assays above

CO[C@]1(NC(=O)C2SC(=C(C(N)=O)C(=O)O)S2)C(=O)N2C(C(=O)O)=C(CSc3nnnn3C)CS[C@H]21 (stereo partly drawn)
inactive: all assays above

NS(=O)(=O)c1cc2c(cc1Cl)N[C@@H](CC1CCCC1)NS2(=O)=O
not listed: PC49
inactive: all other assays above

CN(C)CCn1nnnc1SCC1=C(C(=O)O)N2C(=O)[C@@H](NC(=O)Cc3csc(N)n3)[C@@H]2SC1
active: ICS 2510 nM
not listed: ATS189 | CP191 | CP265 | N140 | PC15 | TAB109
inactive: all other assays above

NC(=O)N[C@H]1NC(=O)NC1=O
not listed: 3D7
inactive: all other assays above

CC(C)(C)NC[C@H](O)COc1cccc2c1CCC(=O)N2
inactive: all assays above

C[C@@]12CC[C@H]3[C@@H](CCC4=CC(=O)CC[C@]43C)[C@H]1CC[C@H]2C(=O)CO
active: ICS 3550 nM
not listed: AS120 | CP247
inactive: all other assays above

C[C@@H]1Cc2ccccc2N1NC(=O)c1ccc(Cl)c(S(N)=O)c1 (stereo partly drawn)
not listed: [1]
inactive: all other assays above
